Measured values reported in PubChem BioAssay (NCATS).
Values joined by “and” are separate entries in the source; they are usually repeats but may differ in a detail not shown here. Equal values may be shown once. Results filed as inconclusive are left out. Active and inactive are the calls of the source. Calls follow the shape of the dose curve; as a rule, active = well fitted curve in the direction sought with a large enough effect; inconclusive = small, poorly fitted or top-dose-only effect, or another doubt; inactive = no such curve, though single readings can be large; an effect the other way counts as inactive or inconclusive.

Tests used:
[1] = Viability qHTS for spleen associated tyrosine kinase inhibitor (SYKi) naive MV4-11 cells (AID 1963823); also: nearly all actives have a fitted effect of over 40% in size
Method in brief: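 SYKi-naive MV4-11 AML cells, 500 per well, were exposed to library compounds for 72 hr at 37 C, 5% CO2. Viability was then read by CellTiter-Glo luminescence after 10 min at room temperature.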

[2] = Viability qHTS for spleen associated tyrosine kinase inhibitor (SYKi) drug resistant MV4-11 cells (AID 1963824); also: nearly all actives have a fitted effect of over 35% in size
Method in brief: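 SYK-inhibitor-resistant MV4-11 AML cells were seeded at 500 per well onto compound and cultured 72 hours (37 °C, 5% CO2). CellTiter-Glo was then added, and after 10 min at room temperature, luminescence gave viability.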

[3] = Quantitative highthroughput screen to assess conditional lethalithy of NOMO1 cells grown in RPMI1640 with untreated serum (RPMI+s) (AID 1963876); also: nearly all actives have a fitted effect of over 35% in size;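 as to Viability: 100% = DMSO wells and 0% = empty wells without cells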
Method in brief: (§1)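 Each medium arm—HPLM with 10% dialyzed FBS, or RPMI1640 with 5 mM glucose and 10% untreated or dialyzed FBS—was screened against an 11-point, 3-fold compound titration for 48 h at 37 °C, with CellTiter-Glo luminescence as endpoint.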

[4] = Quantitative highthroughput screen to assess conditional lethalithy of NOMO1 cells grown in RPMI1640 with dialyzed fetal bovine serum (RPMI+ds) (AID 1963877); also: nearly all actives have a fitted effect of over 30% in size;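 as to Viability: series mostly up to about 46 µM; 100% = DMSO control wells and 0% = empty wells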
Method in brief: as §1

[5] = Quantitative highthroughput screen to assess conditional lethalithy of P12 Ichikawa cells grown in Human Plasma-Like Medium with dialyzed fetal bovine serum (HPLM+ds) (AID 1963879); details: Potency: viability; also: nearly all actives have a fitted effect of over 35% in size; as to Viability: series mostly up to about 46 µM
Method in brief: as §1

[6] = Quantitative highthroughput screen to assess conditional lethalithy of P12 Ichikawa cells grown in RPMI1640 with dialyzed fetal bovine serum (RPMI+ds) (AID 1963880); details: Potency: P12-Ichikawa viability; also: nearly all actives have a fitted effect of over 35% in size;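 as to Viability: 100% = DMSO wells and 0% = empty wells on each plate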
Method in brief: as §1

[7] = Quantitative highthroughput screen to assess conditional lethalithy of P12 Ichikawa cells grown in RPMI1640 with untreated serum (RPMI+s) (AID 1963881); details: Potency: viability; also: nearly all actives have a fitted effect of over 35% in size;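 as to Viability: series mostly up to about 46 µM; 100% = DMSO wells and 0% = empty wells without cells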
Method in brief: as §1

[8] = Quantitative highthroughput screen to assess conditional lethalithy of SEM cells grown in Human Plasma-Like Medium with dialyzed fetal bovine serum (HPLM+ds) (AID 1963882); also: nearly all actives have a fitted effect of over 35% in size; as to Viability: series mostly up to about 46 µM
Method in brief: as §1

[9] = Quantitative highthroughput screen to assess conditional lethalithy of SEM cells grown in RPMI1640 with unreated serum (RPMI+s) (AID 1963883); also: nearly all actives have a fitted effect of over 35% in size;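 as to Viability: 100% = DMSO wells and 0% = empty wells without cells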
Method in brief: as §1

[10] = Quantitative highthroughput screen to assess conditional lethalithy of SEM cells grown in RPMI1640 with dialyzed fetal bovine serum (RPMI+ds) (AID 1963884); also: nearly all actives have a fitted effect of over 35% in size;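 as to Viability: series mostly up to about 46 µM; 100% = DMSO control wells and 0% = empty wells without cells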
Method in brief: as §1

[11] = Cellular viability qHTS for adrenocortical cancer (ACC) cell line SW-13 (AID 1963989); details: SW-13 ACC cells viability, CellTiter-Glo, 48 h; activity (max response): active compounds read low; also: nearly all actives have a fitted effect of over 65% in size;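 as to activity (max response): cells grown in serum-free medium with ITS supplement; % is scaled to controls: 0 for no effect and ±100 for the full control effect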
Method in brief: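 Viability was read as CellTiter-Glo luminescence after 48 h compound treatment (up to 46 uM final) of SW-13 cells grown serum-free; titration curves were fit with a four-parameter logistic model to give IC50 and efficacy.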

[12] = Cellular viability qHTS for adrenocortical cancer (ACC) cell line NCI-H295R (AID 1963990); also: nearly all actives have a fitted effect of over 60% in size
Method in brief: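 CellTiter-Glo ATP luminescence, read 48 h after compound addition, measured viability of NCI-H295R adrenocortical cells grown serum-free with ITS. Final concentrations spanned up to 46 uM. Data normalized to DMSO and doxorubicin, fitted for IC50 and maximal response.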

[13] = Quantitative highthroughput screen to assess conditional lethalithy of NOMO1 cells grown in Human Plasma-Like Medium with dialyzed fetal bovine serum (HPLM+ds) (AID 1963878); also: nearly all actives have a fitted effect of over 35% in size;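 as to Viability: 100% = DMSO wells and 0% = empty wells on each plate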
Method in brief: as §1
Potency is read from the fitted curve at half-maximal effect.

Cc1c(-c2ccnn2C)cc(C(=O)NCc2ccc(S(C)(=O)=O)cn2)c(=O)n1-c1cccc(C(F)(F)F)c1
inactive: Potency [1] | Potency [2] | Potency [3] | Potency [4] | Potency [5] | Potency [6] | Potency [7] | Potency [8] | Potency [9] | Potency [10] | activity (max response) [11] 5.26% | Potency [12]

CCN1CCN(c2ccc(Nc3cc(N(C)C(=O)Nc4c(Cl)c(OC)cc(OC)c4Cl)ncn3)cc2)CC1
active: Potency [1] 2.63 µM | Potency [2] 1.86 µM | Potency [3] 5.26 µM | Potency [4] 7.43 µM | Potency [13] 3.32 µM | Potency [8] 4.18 µM | Potency [10] 2.64 µM
inactive: activity (max response) [11] -7.03% | Potency [12]

CCC(=O)N[C@H]1CC[C@H](C(=O)N(C)c2ccc(-c3nc4ccccc4o3)cc2)C1
active: Potency [1] 14.8 µM | Potency [2] 14.8 µM
inactive: Potency [3] | Potency [4] | Potency [13] | Potency [8] | Potency [12]

CNC(=O)c1nn(C)c2c1C(C)(C)Cc1cnc(Nc3ccc(N4CCN(C)CC4)cc3)nc1-2
active: Potency [1] 51.7 nM and 74.2 nM | Potency [2] 82 nM and 209 nM | Potency [3] 16.6 µM | Potency [4] 14.8 µM | Potency [13] 8.33 µM | Potency [9] 0.372 µM | Potency [10] 0.418 µM | Potency [11] 5.01 µM | Potency [12] 14.1 µM

CNC(=O)c1ccc2c(C(=Nc3cccc(CN(C)C)c3)c3ccccc3)c(O)[nH]c2c1
active: Potency [1] 2.95 µM | Potency [2] 5.8 µM and 3.72 µM | Potency [3] 20.9 µM | Potency [4] 18.7 µM | Potency [13] 16.6 µM | Potency [8] 1.87 µM | Potency [9] 0.935 µM | Potency [10] 1.32 µM | Potency [12] 22.4 µM

CC(=O)CC(c1ccccc1)c1c(O)c2ccccc2oc1=O (stereo not given)
inactive: Potency [1] | Potency [2] | Potency [3] | Potency [4] | Potency [5] | Potency [6] | Potency [7] | Potency [8] | Potency [9] | Potency [10] | activity (max response) [11] -5.83% and 0.968% | Potency [12]

COc1ccc(-n2nc(C(N)=O)c3c2C(=O)N(c2ccc(N4CCCCC4=O)cc2)CC3)cc1
inactive: Potency [1] | Potency [2] | Potency [8] | Potency [9] | Potency [10] | activity (max response) [11] -9.7% | Potency [12]
active: Potency [3] 0.118 µM | Potency [4] 0.235 µM | Potency [5] 2.64 µM | Potency [6] 2.96 µM | Potency [7] 2.64 µM

CO[C@@H]1C(N(C)C(=O)c2ccccc2)C[C@H]2O[C@]1(C)n1c3ccccc3c3c4c(c5c6ccccc6n2c5c31)C(=O)NC4=O (stereo not given in full)
inactive: Potency [12]
active: Potency [1] 0.148 µM | Potency [2] 0.332 µM | Potency [3] 14.8 µM | Potency [4] 14.8 µM | Potency [13] 9.35 µM | Potency [8] 4.69 µM | Potency [10] 3.72 µM

CN1C2CCC1CC(OC(=O)C(CO)c1ccccc1)C2 (stereo not given)
inactive: Potency [1] | Potency [2] | Potency [3] | Potency [4] | Potency [13] | Potency [8] | Potency [9] | Potency [10] | activity (max response) [11] -20.1% | Potency [12]

CN1CCN(c2ccc(C(=O)Nc3n[nH]c4ccc(Cc5cc(F)cc(F)c5)cc34)c(NC3CCOCC3)c2)CC1
active: Potency [1] 209 nM and 164 nM | Potency [2] 326 nM and 372 nM and 411 nM | Potency [3] 26.3 µM | Potency [4] 20.9 µM | Potency [5] 23.4 µM | Potency [6] 18.6 µM | Potency [7] 23.4 µM | Potency [8] 4.17 µM | Potency [9] 5.24 µM | Potency [10] 3.71 µM | Potency [11] 3.16 µM | Potency [12] 7.08 µM

O=c1cc(CN2CCOCC2)occ1OCCCCCSc1ccnc2cc(C(F)(F)F)ccc12
active: Potency [1] 11.8 µM | Potency [2] 9.34 µM | Potency [11] 15.8 µM
inactive: Potency [3] | Potency [4] | Potency [13] | Potency [8] | Potency [9] | Potency [10]

Cc1ccn(-c2ccc(-c3ncco3)cc2)c(=O)c1-c1ccc2nc(N)ncc2c1
active: Potency [1] 1.64 µM | Potency [2] 2.31 µM | Potency [10] 1.87 µM
inactive: Potency [3] | Potency [4] | Potency [13] | Potency [12]

Nc1nc2c(ncn2COC(CO)CO)c(=O)[nH]1
active: Potency [3] 26.4 µM | Potency [4] 26.4 µM | Potency [13] 23.5 µM | Potency [8] 23.5 µM | Potency [9] 20.9 µM
inactive: Potency [1] | Potency [2] | activity (max response) [11] 8.16% and -8.2% | Potency [12]

O=C(c1ccc(F)cc1)N1CCC[C@H](c2nc(-c3ccc(F)cc3)no2)C1
inactive: Potency [3] | Potency [4] | Potency [13] | Potency [8] | Potency [10] | activity (max response) [11] -11.7% | Potency [12]
active: Potency [1] 20.9 µM | Potency [2] 11.8 µM

COc1ccc(-c2oc3c(CC=C(C)C)c(O)cc(O)c3c(=O)c2O)cc1
inactive: Potency [3] | Potency [4] | Potency [13] | Potency [6] | Potency [8] | Potency [9] | Potency [10] | activity (max response) [11] -11% | Potency [12]
active: Potency [1] 8.33 µM | Potency [2] 13.2 µM
